PubChem BioAssay (NCI)
Where “and” joins values, the source holds several entries; their conditions need not be identical. Equal entries are not always repeated. Compounds without any hit were thinned out: in the full panel of roughly 83,000, 20% have a hit.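 96-well plates, one dose, 48 hours. Percent growth reported; active if below 10.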 Calls of active or inactive are those of the source.

Test system: HL-60(TB) leukemia
Assay: NCI-60 one-dose screen, 48 h (100 = growth as untreated, 0 = no growth, -100 = all killed)
Conditions: 10 µM unless noted

Compound | growth
O=C1CCC(N2C(=O)c3cccc(NCCOCCOCCNC(=O)c4cc5c(o4)C(=O)c4ccccc4C5=O)c3C2=O)C(=O)N1 (centres undefined) | -9.95% (active)
COc1ccc(CC(C#N)c2cc3ccccc3[nH]2)cc1 (centres undefined) | 97.5% (inactive)
COc1cc(CC#N)c([N+](=O)[O-])cc1OC | 92.6% (inactive)
Clc1ccc2nc(Cl)c3ccccc3c2c1 | 92.3% (inactive)
CC[C@@H](C[C@H](CCO)c1ccccc1)c1cc2ccccc2o1 | 92.5% (inactive)
CCN(CC)CCNCC(=O)Oc1ccc(/C=C/C(=O)CC(=O)/C=C/c2ccc(OC(=O)CNCCN(CC)CC)c(OC)c2)cc1OC | -22.6% (active)
O=C(CN1CCCCC1)Sc1nnc2sc3ccccc3n12 | 98.6% (inactive)
Cc1cc(N2CCCC2)nc(N(CCCNc2ccnc3cc(Cl)ccc23)Cc2ccc3c(c2)OCO3)n1 | -62.9% (active)
O=C(/C=C/c1ccco1)c1ccc(Nc2nc(Nc3ccc(F)cc3)nc(Nc3ccc(Cl)cc3)n2)cc1 | -93.7% (active)
Clc1ccc(NC(Nc2ccc(Cl)cc2)C(Cl)(Cl)Cl)cc1 | 93.3% (inactive) and 83.6% (inactive)
Cc1ccc(N=C2CSc3nnc(-c4csc5c4CCCC5)n3N2)cc1 | -25.4% (active)
O=C(CN1CCCCC1)Nc1nc(-c2cc3ccccc3oc2=O)cs1 | 93.8% (inactive)
CN(C)C(C(N)=O)c1ccc(Cl)cc1 (centres undefined) | 89.6% (inactive)
O=C(OCCBr)c1ccc(Cl)c([N+](=O)[O-])c1 | 81.7% (inactive)
COc1ccc(/C=C2/C(=O)NC(SCC(=O)N3CCN(c4cc5c(cc4F)c(=O)c(C(=O)O)cn5C4CC4)CC3)=NC2N)cc1OC (centres undefined) | 104% (inactive)
O=C1Nc2ccc(F)cc2/C1=C\c1c(-c2ccccc2)nc2ccccn12 | 56.4% (inactive)
CC1=C(C(=O)OCC2CCN(C(=O)OC(C)(C)C)CC2)[C@@H](c2cccc(C#N)c2)C2=C(CC(C)(C)CC2=O)N1 | 16.8% (inactive)
COc1ccc2c(c1)[n+]([O-])c(C#N)c(NC(=O)c1ccco1)[n+]2[O-] | 108% (inactive)
Cc1nnc(/N=C2\NC(=O)/C(=C/c3ccc(N(C)C)cc3)S2)s1 | 99.6% (inactive)
Fc1ccc(-n2cc(COc3ncnc4sc5c(c34)CCCC5)nn2)cc1Cl | 101% (inactive)

Compound | growth
CC(=O)Nc1ccc2c(c1)Cc1cc(F)ccc1-2 | 66.8% (inactive)
OCc1cnccc1NC12CC3CC(CC(C3)C1)C2 | 85.3% (inactive)
COc1ccc(-c2n[nH]nc2-c2csc3ccccc23)cc1OC | 10.1% (inactive)
CC1(c2ccccc2)NC(=O)N(CC(=O)Nc2cccc(I)c2)C1=O (centres undefined) | 84.2% (inactive)
CCOC(=O)c1cc2c(n1Cc1ccccc1OC)-c1oncc1CCC2 | 14.4% (inactive)
NS(=O)(=O)c1ccc(CCN2C(=O)/C(=C\c3ccccc3)C=C2c2ccc(Cl)cc2)cc1 | 104% (inactive)
O/N=C(/c1ccccc1)c1ccc2c3c(cccc13)CC2 | 86.9% (inactive) and 101% (inactive)
COc1cc([C@@H]2c3cc4c(cc3[C@H](O)[C@H]3COC(=O)[C@@H]23)OCO4)cc(OC)c1OC | -34.9% (active) and -61% (active)
Cc1ccc(NS(=O)(=O)c2ccc(C)cc2)cc1 | 87.5% (inactive) and 114% (inactive)
O=C(Nc1ccc(Cl)cc1)c1cc(-c2ccc(F)cc2)c2sc(=O)[nH]c2n1 | -30.6% (active)
Oc1c(Cl)cc(Cl)c2cccnc12 | 56.4% (inactive) and 5.89% (active)
CC(CCC#N)(CCC#N)C(=O)c1ccccc1 | 88.7% (inactive)
C#CCOc1cccc(Nc2ncnc3c(NC(=O)C=C)cccc23)c1 | -4.75% (active)
O=C1C(Cl)=C(Nc2ccc(O)cc2)C(=O)N1Cc1ccc(Cl)cc1 | 32.8% (inactive)
CCN(CC)CCCNc1nc(C)cc(Nc2ccc3nc(C)cc(N)c3c2)n1 | 106% (inactive)
Cn1cc(-c2csc(-c3c[nH]c4ccc(Br)cc34)n2)c2cnccc21 | -56.6% (active)
CCCCc1ccc(Nc2ccc(Nc3ccc(CCCC)cc3S(=O)(=O)O)c3c2C(=O)c2ccccc2C3=O)c(S(=O)(=O)O)c1 | 96% (inactive)
COc1ccc2c(c1)C(=O)/C(=C/c1cccc(OCC(=O)Nc3nc(C)c(C)s3)c1)O2 | -79.3% (active)
CCCCCCCCOc1ccc(/C=N/Nc2cc(C)nc3ccc(Cl)cc23)cc1 | 13.5% (inactive)
